Inconclusive results are not listed. Activity calls are given as the source filed them. Calls follow the shape of the dose curve; as a rule, active = well fitted inhibition curve with a large enough effect; inconclusive = small, poorly fitted or top-dose-only effect; inactive = no such curve, though single readings can be large or run the other way.
Potency is read from the fitted curve at half-maximal effect.

The assay in a line: BET inhibitor-based combinations targeting novel dependencies in MECOM-rearranged (r) AML: MV-4-11 cell line (AID 2202233). Also: nearly all actives have a fitted effect of over 45% in size. Conditions: MV-4-11 AML viability, CellTiter-Glo luminescence, 48 h; series mostly up to 46 µM. An excerpt:
Ecotropic viral insertion site 1 (EVI1) is located on chromosome 3q26.2 as part of the MECOM (MDS and EVI1 complex) locus. Under normal hematopoiesis, EVI1 is a regulator of hematopoietic stem cell maintenance and self-renewal and EVI1 levels decrease as the cells differentiate. In approximately 5-10% of de novo acute myeloid leukemia (AML) EVI1 is aberrantly expressed, including Chromosomal inv(3)(q21;q26.2) or t(3;3)(q21;q26.2) alterations (MECOM-r) that account for about 50% of AML with EVI1 overexpression 31. AMLs with high levels of EVI1 have a poor prognosis and an overall survival time averaging between 10-14 months. EVI1 overexpression confers resistance in leukemia cells, highlighting the need to develop new targeted therapies for EVI1 overexpressing AMLs. Here, we performed an unbiased chemical drug screening by evaluating the single agent activity of a collection of 2,480 oncology-focused, approved and investigational drugs (NCATS Mechanism Interrogation Plates, MIPE v5.0) against a panel of seven AML cell lines. These included four MECOM-r cell-lines (AML-191, AML-194, UCSD-AML1 and HNT-34) and three non-MECOM-r AMLs (MV4-11, OCI-AML3 and SET-2). Exploiting the mechanistic redundancy built in the library, we identified target-level sensitivities in MECOM-r AML cells and relative activity as compared to other AML subtypes.
A collection of 2480 mechanistically annotated dugs (MIPE v5.0) was used to screen four 3q26.2 rearranged AML cell lines and three non-3q26.2 rearranged AML cell lines. This library purposely exploits redundancy by including multiple inhibitors of key onco-targets, while simultaneously encompassing mechanistic diversity, targeting more than 800 distinct mechanisms of action. Briefly, cells were seeded in 5 uL of growth media using a Multidrop Combi dispenser into 1536 well white polystyrene tissue culture treated plates (Corning) at a density of 500cells/well. For each cell-line, for each of the 2480 drugs in MIPE v5.0 library, an 11-point dose curve was generated via a 1536 pin-tool. Plates were incubated for 48 hr at standard incubator conditions, covered by a stainless steel gasketed lid to prevent evaporation. Cell viability was determined by luminescence based, Cell Titer Glo assay (Promega). In detail, 3 uL of Cell Titer Glo were added to each well and plates were incubated at room temperature for 15 min with a stainless-steel lid in place. Luminescence readings were taken using a Viewlux (PerkinElmer) with a 2 s exposure time per plate. Compound dose-response curves were normalized to DMSO and empty well controls on each plate. Quantitative drug activity data from dose-response curves was determined utilizing area Under the Curve (AUC) and Z-transformed AUC (Z-AUC, a mean-centering transformation applied to each individual cell-line screened).
In general terms: In ATP-based viability assays light output follows the ATP content of the culture.
For the compound `COc1cc(N2CCC(O)CC2)ccc1Nc1cc(Nc2ccccc2S(=O)(=O)C(C)C)c2cc[nH]c2n1`, the Potency was 18600 nM (active). The same measure, in the same setting: for `CC(N)C12CC3CC(CC(C3)C1)C2` (stereo not given) the value was “inactive”; for `O=C(c1ccc(Nc2nccc(-c3cc4ccccc4s3)n2)cc1)N1CCC(N2CCCC2)CC1`, 1860 nM (active). On to `CC(C)C[C@H](NC(=O)[C@H](CCc1ccccc1)NC(=O)CN1CCOCC1)C(=O)N[C@@H](Cc1ccccc1)C(=O)N[C@@H](CC(C)C)C(=O)[C@@]1(C)CO1`, for which the Potency was 20.9 nM (active).

On to `COc1cc(C(=O)NS(=O)(=O)c2ccccc2C)ccc1Cc1cn(C)c2ccc(NC(=O)OC3CCCC3)cc12`, for which the Potency entry was “inactive”. `NS(=O)(=O)c1cc(Cl)c(Cl)c(S(N)(=O)=O)c1`: the Potency entry is “inactive”. With `COc1cc(OC)c(/C=C/S(=O)(=O)Cc2ccc(OC)c(NCC(=O)O)c2)c(OC)c1`, the Potency is 263 nM (active). In the case of `CCN(CC)CCCCNc1ncc2cc(-c3cc(OC)cc(OC)c3)c(NC(=O)NC(C)(C)C)nc2n1`, the Potency was 11800 nM (active).

Turning to `COc1cccc2cc(-c3nc(C4CCC(C(=O)O)CC4)n4ncnc(N)c34)[nH]c12` (stereo not given), the Potency is 833 nM (active).

For the compound `O=C(Nc1ccc2[nH]nc(-c3ccncc3)c2c1)[C@@H]1CCN(CC(=O)N2CCN(c3ccc(-c4ncccn4)cc3)CC2)C1`, the Potency is 1660 nM (active).

Regarding `CC1(C)CCC(CN2CCN(c3ccc(C(=O)NS(=O)(=O)c4ccc(NCC5CCOCC5)c([N+](=O)[O-])c4)c(Oc4cnc5[nH]ccc5c4)c3)CC2)=C(c2ccc(Cl)cc2)C1`, the Potency is 118 nM (active). On the same count and under the same terms, for `C[C@@H](Oc1cc(-c2cnn(C3CCNCC3)c2)cnc1N)c1c(Cl)ccc(F)c1Cl` the value was 2350 nM (active). For the compound `CC[C@@H](C)Nc1cc(C(=O)NC2CC3CC[C@@H](C2)N3c2ccc(C(=O)C3CC3)cn2)c(C)cc1C(N)=O` (stereo not given in full), the Potency is 41.7 nM (active). On the same count and under the same terms, for `Cc1ccc(C(C)(O)c2nc3ccccc3s2)c(C)c1` (stereo not given) the value was 18600 nM (active). Turning to `CC(C)OC(=O)C1=CN(C(=O)c2ccc(F)c(F)c2)CC(C)(C)c2c1[nH]c1ccccc21`, the Potency result was “inactive”. On to `CCc1nc(C(N)=O)c(Nc2ccc(N3CCC(N4CCN(C)CC4)CC3)c(OC)c2)nc1NC1CCOCC1`, for which the Potency was 59 nM (active).

As to `CCCc1cc(C)[nH]c(=O)c1CNC(=O)c1cc(-c2ccnc(N3CCN(C)CC3)c2)cc2c1cnn2C(C)C`, the Potency is 23500 nM (active). Still for that read-out and setting: for `CC(C)(C)Sc1c(CC(C)(C)C(=O)O)n(Cc2ccc(Cl)cc2)c2ccc(OCc3ccc4ccccc4n3)cc12` the value was 26300 nM (active); for `CC(=O)Nc1ccc(C(=O)Nc2ccccc2N)cc1`, 5900 nM (active); for `COc1cc2ncnc(Nc3cccc(Br)c3)c2cc1OC`, 9340 nM (active). `O=C1NC(=O)C(c2c[nH]c3ccccc23)=C1c1c[nH]c2ccccc12`: the Potency was 2630 nM (active). The same measure, in the same setting: for `C[C@]12C=CC(=O)C=C1CC[C@@H]1[C@@H]2[C@@H](O)C[C@@]2(C)[C@H]1CC[C@]2(O)C(=O)CO` the value was “inactive”.

Regarding `Nc1nc2ccc(OC(F)(F)F)cc2s1`, the Potency is 23500 nM (active).

Take `CC(C)(CNC(=O)c1cccc(-c2noc(C(F)(F)F)n2)c1)c1coc(-c2ccccc2)n1`: the Potency is 23500 nM (active).

On to `c1cc(N[C@@H]2CCNC2)nc(-c2cnc3ccc(-c4cn[nH]c4)cn23)c1`, for which the Potency was 13.2 nM (active). Same read-out and setting: for `O=C1C[C@@H](c2ccc(O)cc2)Oc2cc(O)cc(O)c21` the value was “inactive”; for `Cc1cc(CS(=O)(=O)c2ccccc2)cc(OCc2ccc(CN3CCC[C@@H]3CO)cc2)c1`, 10500 nM (active).

For `Cc1ccn(-c2ccc(-c3ncco3)cc2)c(=O)c1-c1ccc2nc(N)ncc2c1`, the Potency was 6610 nM (active). Take `CC[C@@H](C)[C@H](NC(=O)[C@H](CC1CCCCC1)NC(=O)c1ccno1)C(=O)N1CCC2(CCc3ccccc32)CC1`: the Potency entry was “inactive”. As to `COc1ccc(-c2cc(=O)c3c(O)cc(O[C@@H]4O[C@H](CO[C@@H]5O[C@@H](C)[C@H](O)[C@@H](O)[C@H]5O)[C@@H](O)[C@H](O)[C@H]4O)cc3o2)cc1O`, the Potency entry is “inactive”. For the compound `O=Nc1c(-c2c(O)[nH]c3cc(Br)ccc23)[nH]c2ccccc12`, the Potency is 263 nM (active). In the case of `O=P(O)(O)C(O)(Cn1ccnc1)P(=O)(O)O`, the viability, % of control is 141% [at 5.12 µM] (inactive). `C[C@@H]1COCCN1c1cc(=O)n2c(n1)N(Cc1cncc(Cl)c1)[C@H](C(F)(F)F)CC2`: the Potency entry was “inactive”.

`CCn1c(-c2nonc2N)nc2cncc(CNC3CCNCC3)c21`: the Potency is 2630 nM (active). The same measure, in the same setting: for `N[C@@H](Cc1ccc(O)c(O)c1)C(=O)O` the value was “inactive”. Still for that read-out and setting: for `CSc1cccc(Nc2ncc3cc(-c4c(Cl)cccc4Cl)c(=O)n(C)c3n2)c1` the value was 1860 nM (active); for `Nc1nc(Nc2ccc(S(N)(=O)=O)cc2)nn1C(=O)c1c(F)cccc1F`, 1660 nM (active); for `CN(C)CCC=C1c2ccccc2C=Cc2ccccc21`, 20900 nM (active). On the same count and under the same terms, for `CC/C(=C(\c1ccccc1)c1ccc(OCCN(C)C)cc1)c1ccccc1` the value was 15200 nM (active); for `Cc1ccc(S(=O)(=O)Cc2nc(-c3ccc(C(=O)NCc4cccnc4)cc3)oc2C)cc1`, 132 nM (active).

Values taken from PubChem BioAssay (NCATS).
